# Screening results deposited in PubChem BioAssay by several laboratories.
# Sampled rows, rich in hits. Any-hit rate of the full collection: about 3.1%.
# EWS-Fli inh = inhibitors of EWS/Fli oncoprotein transcriptional activity; actives 0.67% (n = 350,000); inhibition, % at 12.6 µM; A673 NR0B1-luciferase reporter, viability-normalised; AID 651661;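 active means mean inhibition of at least 50% after viability correction, with every replicate also passing that limit; inconclusive means mean reaches 50% but only one of two replicates passes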;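 further: firefly luciferase signal divided by Alamar Blue viability fluorescence both relative to DMSO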
# TWEAK-Fn14 inh = blocks TWEAK-Fn14 interaction in a reporter cell assay | TWEAK-stimulated Fn14 reporter cells, luciferase luminescence, 8 h | inhibition, % at 10 µM | actives 2% (n = 360,000) | AID 1159606; in the data active means inhibition above about 50%
# LMP1 NFkB inh = reduces LMP1-driven NF-kappaB luciferase signal. LMP1-induced NF-kappaB luciferase reporter cells, luminescence. inhibition, % at 12.5 µM. actives 0.69% (n = 350,000); in the data active means inhibition above about 41%; inconclusive means no clear call, values can overlap the other calls;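 further: 0% = neutral control wells and 100% = reference inhibitor control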
# LGR2 antag = blocks bursicon-induced cAMP signaling via Drosophila LGR2 | HEK293 LGR2, CRE-luciferase, bursicon-stimulated, 4 h | inhibition, % at 9.99 µM | actives 0.35% (n = 380,000);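 active means drop in luminescence signal, shown as inhibition above about 50% in the replicate tests, limit read from the data, passing the limit was not always enough; inconclusive means probably only some replicates passing the limit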;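 further: agonist challenge used bursicon conditioned medium at about half maximal strength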
# PAX8 reporter = lowers PAX8-driven luciferase in RMG-I cells. RMG-I TPO-luciferase reporter, SteadyGlo, 24 h. inhibition, % at 12.6 µM. actives 1.2% (n = 360,000). AID 652154;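 active means mean replicate inhibition at least 60% with every replicate also reaching 60%; inconclusive means only one of the two criteria is met; inactive means mean below 60% and not all replicates reaching 60%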;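 further: luciferase light reporting Pax8 driven TPO promoter activity; plate controls were median of neutral control wells for no effect and mitoxantrone controls for full effect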
# TROY NFkB inh = inhibitors of TROY-dependent NF-kB signaling; actives 0.98% (n = 360,000); Q293 LMP1-TROYcd NF-kB luciferase reporter, 4 h; AID 1347056; inhibition, % at 10 µM;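 active means compounds whose plate-normalised and pattern-corrected inhibition of the luciferase reporter signal at the single screening dose is 50% or more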
# * = called active by the depositor; u = inconclusive; x = not tested or not shown; ! = not confirmed by another sample.
SMILES,EWS-Fli inh,TWEAK-Fn14 inh,LMP1 NFkB inh,LGR2 antag,PAX8 reporter,TROY NFkB inh
O=C(CCCOc1ccc(Cl)cc1)N1CCCCC1,-45.1,39.0,-4.0,-39.9,x,-56.1
O=C1O[C@H](c2ccccc2)[C@H](c2ccccc2)N2[C@H]1[C@@H](C(=O)N1CCCCCCC1)[C@]1(C(=O)Nc3ccc(C#CC4(O)CCCCCC4)cc31)[C@H]2c1ccc(OCCO)cc1,0.7,x,x,x,-0.7,x
O=C(c1n[nH]c(=O)c2ccccc12)N1CCN(Cc2ccc3c(c2)OCO3)CC1,5.7,1.9,1.3,-11.8,-7.3,6.4
N#CCCCC#Cc1ccc2c(c1)COc1c3ccccc3nn1-2,66.8*,93.4*,-4.7,98.2*,32.0,81.0*
O=C(c1ccccn1)N1C[C@H]2[C@@H](c3ccccc31)[C@H](CO)N2C(=O)C1CC1,-7.3,x,x,1.2,-36.2,x
O=C(Nc1ccc2ccccc2c1)c1cnccn1,x,13.9,-5.4,x,x,-42.9
CNS(=O)(=O)c1cccc(C(=O)OCC(=O)Nc2ccc(-c3nc4ccc(C)cc4s3)cc2)c1,x,27.3,11.3,x,x,-24.4
CCN1CCN(Cc2ccc(NC(=O)c3cc(NC(=O)c4ccno4)cc(OC)c3)cc2C(F)(F)F)CC1,27.3,7.2,1.0,7.7,-9.9,-10.3
CCS(=O)(=O)N1CCC(NC(=O)C(Cc2cccc(OC)c2OC)NC(C)=O)CC1 (stereo unspecified),-3.0,85.0*,2.7,7.8,-12.2,2.3
C[C@H]1CCCCO[C@H](CN(C)C(=O)Nc2cccc3ccccc23)[C@@H](C)CN([C@@H](C)CO)C(=O)c2cc(NC(=O)CCC(F)(F)F)ccc2O1,15.4,x,x,15.8,70.6*,x
CCc1ccc(NC(=O)C2CCN(C(=O)N3CCOc4ccccc43)CC2)cc1,9.6,-8.6,-10.0,8.2,3.0,-2.2
CCOC(=O)C1=C(C)N=C2c3ccccc3C(=O)C2C1c1ccc(Cl)cc1 (stereo unspecified),x,6.2,-4.4,x,x,-1.2
CO[C@@H]1CN(C)C(=O)c2cc(NS(=O)(=O)c3ccc(F)cc3)ccc2OC[C@H](C)NC[C@H]1C,-6.7,x,x,8.4,5.6,x
C[C@@H]1CN([C@H](C)CO)C(=O)c2cc(NC(=O)C3CCCCC3)ccc2O[C@@H]1CN(C)C(=O)Nc1ccccc1,-2.5,x,x,3.8,-4.7,x
Cc1sc2ncnc(N3CCN(S(=O)(=O)c4ccccc4)CC3)c2c1C,x,74.0*,6.4,x,x,4.5
CN[C@H]1CCc2cc(OC)c(OC)c(OC)c2-c2ccc(OC)c(=O)cc21,56.9*,22.9,-12.4,11.9,90.3*,22.8
COc1cc(C=C2CCCC(=Cc3ccc(OCC4CO4)c(OC)c3)C2=O)ccc1OCC1CO1 (stereo unspecified),67.6*,73.0*,48.9*,38.5,29.7,-3.6
Cc1cccc(CSc2nnc(CCCCCNC(=O)OC(C)(C)C)o2)c1,0.8,6.1,-1.3,-4.4,-1.5,72.0*
CN1c2ccc(-c3ccccc3)cc2[C@@H]2[C@@H](CCN2C(=O)c2ccc(F)cc2)[C@@H]1CO,9.6,x,x,6.8,20.1,x
Cc1ccc(-c2nc(N3CCN(C)CC3)c3ccccc3n2)cc1,-4.3,-71.5,-10.1,-5.9,-10.0,-35.8
Cc1ccc(CNC(=O)c2oc3ccc(S(=O)(=O)N4CCC5(CC4)OCCO5)cc3c2C)cc1,x,53.6*,3.3,x,26.2,33.7
Cc1cc(OCC(=O)OCC(=O)c2c(N)n(C)c(=O)n(C)c2=O)ccc1Cl,-10.0,86.1*,3.0,1.0,-1.1,15.2
Cc1ccccc1OCc1n(CC(=O)OC2CC(C)CCC2C(C)C)c2ccccc2[n+]1C (stereo unspecified),u,83.2*!,-4.3,74.7*,105.4*,64.5*
Cc1cccc(-c2ccc3ncnc(NCc4cccs4)c3c2)c1,39.3,10.2,-5.1,0.2,64.8*,27.4
COC(=O)C1=C(C)N(Cc2ccc(C(F)(F)F)cc2)C(=NCc2ccc(C(F)(F)F)cc2)NC1c1cccc(C(F)(F)F)c1 (stereo unspecified),48.5,x,x,-15.2,34.5,x
SMILES,EWS-Fli inh,TWEAK-Fn14 inh,LMP1 NFkB inh,LGR2 antag,PAX8 reporter,TROY NFkB inh
C[C@H](CO)N1C[C@H](C)[C@H](CN(C)C(=O)Nc2ccc3c(c2)OCO3)OCCCC[C@H](C)Oc2ccc(NC(=O)c3ccccc3)cc2C1=O,-29.1,x,x,-6.3,-35.0,x
Cc1cc(C(=O)CN2C(=O)c3ccccc3S2(=O)=O)c(C)n1-c1ccccc1,x,94.3*,73.7*,x,x,-0.4
C#CC[N+](C)(C)CCCCCCCCCCCC,-2.1,19.4,18.3,x,87.2*,29.0
COc1ccc(-c2cc(-c3ccccc3)c(-c3ccccc3)nn2)cc1,-14.5,x,x,-9.4,-22.2,x
CC(CCc1ccco1)N(C)S(=O)(=O)c1csc(C(N)=O)c1 (stereo unspecified),x,-11.6,51.9*,-14.6,-9.1,12.3
[O-][n+]1c2c(c3c4non(O)c4ccc31)CCCC2,5.9,0.1,-3.4,10.3,x,51.3*
Cc1csc(CNc2ncnc3ccc(-c4ccoc4)cc23)c1,3.9,89.8*,38.2,u,-8.6,53.7*
O=S(=O)(c1ccc(Cl)cc1)N1CCSC1c1ccco1 (stereo unspecified),x,3.0,-1.1,x,x,66.7*
Cc1nn(-c2ccccn2)c(C)c1Oc1ccccc1O,x,10.6,-0.7,-3.6,x,6.5
COc1cc2c(c(OC)c1OC)-c1c(cc(OC)c(OC)c1OC)C[C@](C)(O)[C@@H](C)C2,-4.5,4.1,-2.2,-3.5,18.5,5.0
COc1ccc(S(=O)(=O)N2CCCCN3[C@H](C2)[C@H](c2ccc(C4=CCCCC4)cc2)[C@@H]3CO)cc1,-1.3,x,x,x,10.7,x
O=C(C[C@@H]1C[C@@H]2c3cc(NC(=O)Nc4ccc(F)cc4)ccc3O[C@@H]2[C@H](CO)O1)NC1CCCC1,-16.6,x,x,7.7,-12.7,x
Nc1ccc2nc(-c3ccccc3)sc2c1,x,90.5*,34.4,x,27.5,21.8
CC(=Cc1ccccc1)C=C1SC(=S)N(CCCC(=O)Nc2ccc(C(=O)O)cc2)C1=O,-42.5,63.6*,x,-13.5,5.6,29.1
CCC(=O)OCCNc1cc(Sc2nccn2C)c2nonc2c1[N+](=O)[O-],x,37.2,26.5,19.0,104.4*,44.3
CN=c1scc(C)n1/N=C/c1ccc(O)cc1O,x,63.9*,35.2,x,x,-23.7
COc1ccc([Si](C)(C)[C@@H]2[C@@H](CCO)O[C@]3(C(=O)N(C)c4ccccc43)[C@H]2C)cc1,10.1,x,x,x,80.6*,x
O=C(C[C@@H]1CC[C@H]2[C@@H](COC[C@H](O)CN2CCc2ccccc2)O1)NCc1ccccc1,-4.2,x,x,-6.0,-8.6,x
c1ccc(-c2noc(-c3ccc4c(c3)OCO4)n2)cc1,u,45.3,-7.5,22.9,-140.1,12.5
O=C1ON=C(c2ccccc2)/C1=C/c1ccc(OS(=O)(=O)c2ccccc2)cc1,-5.9,18.4,1.8,-13.4,107.9*,-32.7
O=c1[nH]c2ccccc2c(O)c1SCCO,9.2,3.7,-11.0,-1.3,7.9,-13.3
C=CCn1c(SCC(=O)O)nc2sc(CC)cc2c1=O,2.1,16.2,-3.3,23.8,1.5,0.3
Cc1ccc(S(=O)(=O)N(C)CC(=O)Nc2cccnc2)cc1,-4.0,14.7,0.2,1.1,16.1,-16.7
